Data taken from PubChem BioAssay (NCI).
Where “and” joins values, the source holds several entries; their conditions need not be identical. Identical values can stand only once. The panel holds about 83,000 compounds, 20% with a hit somewhere; the sample as a whole holds those more often.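 Treatment: one concentration, 48 hours, 96-well format. Scoring: percent growth, with anything below 10 considered active.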 Calls of active or inactive are those of the source.

Tested on: A549/ATCC NSCLC
Test: NCI-60 one-dose screen, 48 h (100 = growth as untreated, 0 = no growth, -100 = all killed)
Settings: 10 µM unless noted
Description: Growth inhibition of the A549/ATCC human Non-Small Cell Lung tumor cell line is measured as a screen for anti-cancer activity. Cells are grown in 96 well plates and exposed to the test compound for 48 hours. Compounds are tested at a single concentration, which is 10^-5 M for most compounds. The reported endpoint is percent growth (GI% or GIPRCNT), where numbers from 0 - 100% represent growth inhibition, and numbers from -100% - 0 represent cell death. For example, a value of 40 represents 60% growth inhibition. A value of 0 means no net growth occurred over the course of the experiment. A value of -40 indicates 40% of cells at the beginning of the experiment died by the end of the experiment. A value of -100 means all cells are dead at the end of the experiment.
NCI-60 Human Tumor Cell Lines Screen was performed using the standard one-dose NCI protocol, which is described in more detail at https://dtp.cancer.gov/discovery_development/nci-60/default.htm.
Compounds with GIPRCNT values below 10 were considered active. Activity score was based on GIPRCNT using the following formula: […]
Score is 0 for GIPRCNT values of 100 or above, 50 for GIPRCNT values of 0, and 100 for GIPRCNT values of -100.

Structure (SMILES) | growth
CO[C@H]1[C@H](O[C@@H]2C[C@@H]3C/C=C/C(=O)O[C@@H](CO)C[C@H](O)[C@@H]4C[C@H](C)[C@H](C/C=C\C=C\[C@H](C)C[C@H](C2)O3)O4)O[C@@H](C)[C@H](O)[C@H]1O | 47% (inactive)
O=c1[nH]c(=O)[nH]c(=O)[nH]1 | 108% (inactive)
CC[C@H](C)[C@H](NC(=O)[C@H]1CCCCN1C)C(=O)N(C)[C@H](C[C@@H](OC(C)=O)c1nc(C(=O)N[C@@H](Cc2ccccc2)C[C@H](C)C(=O)O)cs1)C(C)C | 10.2% (inactive)
CCCCS(=O)(=O)Cl | 109% (inactive)
C=CCOC(=O)C(Br)CC (stereo not given) | 107% (inactive)
Nc1ccc(P(=O)(O)O)cc1 | 102% (inactive) and 94.4% (inactive)
C[C@]12CCc3sc(Nc4ccc(OC(F)(F)F)cc4)nc3C1=CC[C@@H]1[C@@H]2CC[C@]2(C)C(=O)CC[C@@H]12 | 67% (inactive)
CCCCCCCCCCCCCCCC[n+]1ccccc1 | -61.4% (active)
CCCCCCCCCCCCCCCC[N+](C)(C)C | 29.4% (inactive)
CC[C@H](C)[C@H](NC(=O)c1cnccn1)C(=O)N(C)[C@H](C[C@@H](OC(C)=O)c1nc(C(=O)N[C@@H](Cc2ccccc2)C[C@H](C)C(=O)OC)cs1)C(C)C | 19.2% (inactive)
Nc1cccnc1 | 106% (inactive)
O=C=Nc1ccc(Br)cc1 | 113% (inactive)
CC[C@H](C)[C@H](NC(=O)CN(C)C)C(=O)N(C)[C@H](C[C@@H](OC(C)=O)c1nc(C(=O)NC23CC(C(=O)OC)(C2)C3)cs1)C(C)C | 19.3% (inactive)
CCCCOC(N)=O | 109% (inactive)
O=C(NCCCN1CC1)Nc1cccc2ccccc12 | 97.3% (inactive) and 91.6% (inactive)
COc1ccn(C)c(=O)c1C#N | 83.7% (inactive)
CC[C@H](C)[C@H](NC(=O)[C@H]1CCCCN1C)C(=O)N(C)[C@H](C[C@@H](OC(C)=O)c1cccc(C(=O)N[C@@H](Cc2ccccc2)C[C@H](C)C(=O)OC)n1)C(C)C | 10.5% (inactive)
CC1(C)C2CCC1(CS(=O)(=O)O)C(=O)C2 (stereo not given) | 96.6% (inactive) and 96.8% (inactive)
O=C(Cc1ccccc1)NC(O)C(Cl)(Cl)Cl (stereo not given) | 96.3% (inactive)
O=C1CN2CCC1CC2 | 92.7% (inactive)

Structure (SMILES) | growth
O=[N+]([O-])c1cc(Br)c(O)c(Br)c1 | 98.9% (inactive)
COC12CC3C4=CCOC5CC(=O)N6c7ccccc7C1(CCN2C4)C6C53 (stereo not given) | 91.2% (inactive)
NC(=O)c1c(Br)c(Br)c(Br)c(Br)c1C(=O)O (tested in a mixture with another compound) | 102% (inactive) and 98% (inactive)
O=C(O)C1C(C(=O)O)C2(Cl)C(Cl)=C(Cl)C1(Cl)C2(Cl)Cl (stereo not given) | 104% (inactive) and 95.8% (inactive)
COc1ccc(/C=C(/C)[N+](=O)[O-])cc1OC | 53.7% (inactive) and 52.9% (inactive)
CC1=CC(=O)CCC12CCOC2=O (stereo not given) | 97.8% (inactive)
CC[C@H](CC[C@@H](C)[C@H]1CC[C@H]2[C@@H]3CC[C@H]4C[C@]5(CC[C@]4(C)[C@H]3CC[C@]12C)OO[C@](C)(C(F)(F)F)O5)C(C)C | 95.3% (inactive)
O=[N+]([O-])c1ccc(P(=O)(O)O)cc1 | 103% (inactive)
C[C@]12CCC3[C@@H](C[C@@H]4SC(Nc5ccccc5)=N[C@@]45CC(=O)CC[C@]35C)[C@@H]1CCC2=O (stereo not given in full) | 33.5% (inactive)
CC(C)COC(=O)Cc1ccccc1 | 105% (inactive)
ClC1OC(Cl)(Cl)C(Cl)(Cl)OC1(Cl)Cl (stereo not given) | 102% (inactive)
CN1[C@@H](CC(=O)c2ccccc2)CCC[C@H]1CC(=O)c1ccccc1 | 93.8% (inactive)
N#CC(C#N)=C(C#N)C#N | 99.9% (inactive)
CC[C@H](C)[C@H](NC(=O)[C@H]1CCCCN1C)C(=O)N(C)[C@H](CCc1nc(C(=O)N[C@@H](Cc2ccccc2)C[C@H](C)C(=O)O)cs1)C(C)C | 22.4% (inactive)
CCOC(=O)c1cncn1C(C)c1ccccc1 (stereo not given) | 103% (inactive)
CNC(=O)O/N=C(\SC)C(=O)N(C)C | 109% (inactive)
CC1(C)S[C@H]2CC[C@H]3OC(=O)[C@@H]1N23 | 96.6% (inactive)
CC12CCC3C(CCC4CC(O)CCC43C)C1CCC2=O (stereo not given) | 94.2% (inactive)
O=C1NC(=O)C(=C/C=C/c2ccccc2)C(=O)N1 | 80.2% (inactive)
CN(C)c1ccc(C=C2C(=O)NC(=O)NC2=O)cc1 | 92.6% (inactive)
